Our source for the growth values is PubChem BioAssay (NCI).

Structures are written as SMILES. The panel holds about 83,000 compounds, 20% with a hit somewhere; the sample as a whole holds those more often.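 How to read the values: 0–100, growth inhibition (40 = 60% inhibited); 0, no net growth; -100 to 0, cell death (-40 = 40% of starting cells died; -100 = all dead).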 Activity calls are given as the source filed them. Rule for the calls: active = growth percent below 10; inactive = the rest.

In this assay the test system is EKVX NSCLC. Nature of the assay: NCI-60 one-dose screen, 48 h (100 = growth as untreated, 0 = no growth, -100 = all killed). The following applies: 10 µM unless noted.
For `c1cnc2ccc3ncccc3c2c1`, the growth was 101% (inactive).

As to `CCCCCCCCCCSc1ncnc2nc[nH]c12`, the growth is 51.4% (inactive).

With `Clc1ccc2c(Nc3ccc4oc(NCCN5CCCC5)nc4c3)ccnc2c1`, the growth is 104% (inactive).

For `CCN(CC)CCCNCCCNc1cc(OC)cc2cccnc12`, the growth was 80.7% (inactive).

Regarding `CCCCCCCCCCCCNc1ncnc2[nH]ncc12`, the growth was 51.2% (inactive).

In the case of `CCCCCCCC/C=C/CCCCCCCC1=NC(C)(C)CN1CCO`, the growth is 58.5% (inactive).

In the case of `O=C(CN1CCCCC1)Sc1nnc2sc3ccccc3n12`, the growth was 104% (inactive).

With `c1cncc(CNc2ccccc2-c2nnc(Nc3ccc4c(c3)OCO4)o2)c1`, the growth is 35.3% (inactive).

For the compound `CC(=O)NC1(C(=O)O)CCCC1`, the growth was 112% (inactive).

Consider `CCCCCCCCCCCCCCCCN=C(CC(=O)O)C(=O)O`, for which the growth was 113% (inactive).

Regarding `c1ccc(N2CCN(c3nncc4ccccc34)CC2)nc1`, the growth was 110% (inactive).

For the compound `O=c1[nH]c(Cl)nc2c1cnn2-c1ccccc1`, the growth was 93.7% (inactive).

On to `ClC1=C(Cl)C(Cl)=C(Cl)C1=C/C=C/c1ccccc1`, for which the growth was -6.52% (active).

As to `CN(CC(=O)N(Cc1ccc(C2CCCCC2)cc1)c1ccc(C(=O)O)cc1)S(=O)(=O)c1c(F)c(F)c(F)c(F)c1F`, the growth was 92.1% (inactive).

As to `COc1ccc(C2CC(c3cccc(Nc4ccnc5cc(Cl)ccc45)c3)=NN2C=O)cc1` (stereo not drawn), the growth was 39.4% (inactive).

For the compound `CCCCCCCCCCCCCCCCCC1=NC(C)(C)CN1CCO`, the growth is 15.3% (inactive).

For the compound `COc1ccc(CCN2CCCN3C2=Nc2ccccc2S3(=O)=O)cc1`, the growth was 45% (inactive).

Consider `CCOC(=O)c1cc(-c2cccnc2)nc2c(Cl)cc(Cl)cc12`, for which the growth is 96.5% (inactive).
